In the library only some 7.9% were active in any assay of this set; here they are far more common.
KB-3-1 cytotox = kills parental KB-3-1 adenocarcinoma cells | KB-3-1 viability, CellTiter-Glo ATP luminescence, 72 h | Potency, µM (series often up to 46.1 µM), usual class: cytotoxic | 400,000 compounds, 1.4% hits | AID 1347075; further: on the % scale 0 is the no-effect control and ±100 the full control effect; nearly all actives have a fitted effect of over 60% in size
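Here the drug-naive KB-3-1 line serves as comparator for MDR sub-line selectivity; cells received compound titrations, 72 h at 37 °C, then CellTiter-Glo readout.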
MCF10A rereplic = induces DNA re-replication in MCF 10a normal breast cells. MCF 10A DNA re-replication, Hoechst nuclear intensity, 48 h. Potency, µM (doses to about 46.1 µM), for inactives: at the top dose activity, positive = re-replication, most hits filed as activators. 350,000 compounds, 2.9% hits. AID 624296; further: % of control where 0% means no effect; nearly all actives have a fitted effect of over 50% in size
HT1080 IDH1KD tx = HT-1080 IDH1 knockdown cell toxicity (counter line); HT-1080 IDH1 knockdown viability, ATP luminescence, 48 h; Potency, µM (doses to about 46.1 µM), without a hit: at the highest dose activity, negative = toxicity, actives largely listed as cytotoxic; 360,000 compounds, 2% hits; AID 686971;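 further: 0% = DMSO wells and -100% = cell-free medium wells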
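Luminescent ATP read-out (CellTiter-Glo, 10 min at room temperature) after 48 h compound exposure at 37 °C gave viability of IDH1-knockdown HT-1080 cells. Activity was normalised to DMSO and cell-free wells, then fitted as concentration-response curves.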
HT1080NT lethal = kills 2HG-producing HT-1080-NT fibrosarcoma cells | HT-1080-NT fibrosarcoma viability, CellTiter-Glo ATP luminescence, 48 h | Potency, µM (titrated, usually from 46.1 µM), for inactives: at the highest dose activity, negative = less viability, actives largely listed as cytotoxic | 360,000 compounds, 1.6% hits | AID 686970;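 further: NT is the 2HG producing partner of a matched IDH1 knockdown line; 0% = DMSO-treated cells and -100% = media-only wells without cells; nearly all actives have a fitted effect of over 55% in size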
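750 cells/well, RPMI + 5% FBS; 2 h settle, compound pin-transfer, 48 h at 37 degrees C. CellTiter-Glo 10 min RT, luminescence. Normalized to DMSO and media-only wells.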
SW480 rerep = induces DNA re-replication in SW480 colon adenocarcinoma cells | 340,000 compounds, 1.8% hits | Potency, µM (doses to about 46.1 µM), inactives show top-dose re-replication activation, actives largely listed as activators | SW480 DNA re-replication, Hoechst DNA content imaging, 48 h; further: % of control where 0% means no effect; nearly all actives have a fitted effect of over 55% in size
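Image-based DNA-content assay: after two days of treatment, nuclei were labelled with the DNA dye Hoechst and imaged, and hits were compounds raising the count of nuclei showing high fluorescence intensity.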
KB-V1 MDR tox = KB-V1 MDR subline cytotoxicity; 400,000 compounds, 3.4% hits; KB-V1 MDR cells viability, CellTiter-Glo, 72 h; Potency, µM (doses to about 46.1 µM), hits mostly cytotoxic; further: on the % scale 0 is the no-effect control and ±100 the full control effect; nearly all actives have a fitted effect of over 60% in size
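Compound-treated KB-V1 multidrug-resistant cells, 72 h, 37 degrees C; viability by CellTiter-Glo. Fitted qHTS curves give the values.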
* marks the source's active call; other numbers are inactive results; i = inactive; ? = inconclusive; . = no result given; [ ] = another dose, or the depositor's remark. The call rests on the fitted dose curve; in most records, active means well fitted curve in the direction sought with a large enough effect; inconclusive means small, poorly fitted or top-dose-only effect, or another doubt; inactive means no such curve, though single readings can be large; an effect the other way counts as inactive or inconclusive. Potency means the concentration at half of the fitted maximal effect.

SMILES | KB-3-1 cytotox | MCF10A rereplic | HT1080 IDH1KD tx | HT1080NT lethal | SW480 rerep | KB-V1 MDR tox
Cc1ccc(CNC(=O)c2ccc(-c3nc(CS(=O)(=O)c4ccc(C)cc4)c(C)o3)cc2)cc1 | i | . | . | . | . | i
COc1ccc(CCNC(=O)COc2ccc(S(=O)(=O)NC3CCCCC3)cc2Cl)cc1OC | ? | 0% | -19% | -16% | 15% | 10µM*
CN(C(=O)Cn1cc(S(=O)(=O)N2CCN(c3ccccc3F)CC2)c2ccccc2c1=O)c1ccc(Cl)cc1 | i | . | . | . | . | i
CC(Oc1ccc(C(=O)c2ccccc2)cc1)C(=O)N1CCOCC1 (centres undefined) | i | 2% | 0% | 0% | -2% | i
COC(=O)[C@]12CCCCC=C1N(Cc1ccc(Cl)cc1Cl)C(=O)[C@H](CC(=O)NCc1ccccc1)C2 | ? | . | -30% | -28% | . | i
COc1ccccc1CNC(=O)CN(C)c1nn2c(=O)cc(C)nc2s1 | i | . | . | . | . | i
CCN(Cc1ccc(OC)c(F)c1)C(=O)C1CCCO1 (centres undefined) | i | -3% | 4% | 5% | -16% | i
CCOC(=O)/C=c1\s/c(=C\c2ccccc2C)c(=O)n1CC(=O)NCc1ccc2c(c1)OCO2 | i | ? | ? | ? | ? | 3.3µM*
O=C(CS(=O)(=O)c1cccc2nsnc12)Nc1ccccc1 | i | . | . | . | . | ?
Cc1noc(-c2ccc(N3CCCCC3)c([N+](=O)[O-])c2)n1 | i | . | . | . | . | i
Cc1ccc(C)c(OCC(=O)Nc2ccc3c(c2)OCO3)c1C | 8.2µM* | 6% | -27% | -15% | ? | ?
O=[N+]([O-])c1ccccc1OCCOCCOc1cccc2cccnc12 | i | ? | 8% | 1% | -5% | i
CCCCCCC[n+]1ccc(/C=C/c2c[nH]c3ccccc23)cc1 | 0.41µM* | . | . | . | . | i
COc1cccc2c3cccc(OC)c3c3[nH]cnc3c12 | ? | 21µM* | 21µM* | -26% | ? | ?
COc1ccc(NC(=O)c2cccc(OC(=S)N3CCOCC3)c2)cc1 | i | -2% | -7% | -23% | -7% | 16µM*
CN(c1cccc(NC(=O)Nc2cccc(Cl)c2)c1)S(C)(=O)=O | i | 12% | -2%[9.24 µM] | -29% | -2% | ?
CCN(c1ccc(OC)cc1)S(=O)(=O)c1c(C(=O)N2CCCCCC2)c(C)n(C)c1C | i | . | . | . | . | i
COc1ccc(-c2cccc(NS(=O)(=O)c3cc(C)c(Cl)cc3C)c2)nn1 | i | . | . | . | . | i
CC(=O)OCCCNc1cc(Sc2ccc(Cl)cc2)c2nonc2c1[N+](=O)[O-] | i | 4.6µM* | 0% | -1% | . | i
Cc1cccc(C(=O)Nc2ccc(C(=O)N3CCCCC3C)cc2)c1 (centres undefined) | i | 3% | -1% | 0% | 1% | i
CCN1CCN(c2ccc(N3CCN(S(=O)(=O)c4cccc([N+](=O)[O-])c4)CC3)nn2)CC1 | i | . | 7% | 6% | . | i
CCOc1ccc(-c2nc(N)ncc2-c2ccccc2)c(O)c1 | 15µM* | 17% | ? | ? | 16% | ?
O=C(NCc1ccccc1)C1=C[C@H](c2csc3ccccc23)C[C@H](OCCCCO)O1 | ? | ? | -12% | -5% | ? | 7.3µM*
Cc1ccc(Cl)cc1NC(=O)Cn1c(=O)n(CCC(=O)N2CCc3ccccc3C2)c(=O)c2ccccc21 | i | . | . | . | . | i
C[C@@H](C(=O)NCCc1c[nH]c2ccccc12)[C@H]1C[C@]1(C)[C@H](NC(=O)OCc1ccccc1)c1ccccc1 | 16µM* | -4% | -14% | -10% | 15µM* | i
O=C1[C@@H]2Cc3c([nH]c4ccccc34)[C@@H](c3ccccc3)N2C(=O)[C@@H]2Cc3c([nH]c4ccccc34)[C@@H](c3ccccc3)N12 | . | ? | . | . | 23µM* | .
